As usually defined, the AC50 is the concentration at which the activity in the assay is half-maximal.

Where “and” joins values, the source holds several entries; their conditions need not be identical. Equal values may be shown once. Records with an inconclusive call do not appear. Calls of active or inactive are those of the source. How the source made its calls: active means hit-call score of the fitted dose curve at least 0.9, where 1 is the maximum; inconclusive means response in the unintended direction; inactive means score below 0.9.

The target in assay [1] is human Casein Kinase 1-delta (CK1D), CSNK1D (gene 1453) (UniProt P48730). Kind of assay: NVS_ENZ_hCK1D: NovaScreen (NVS) Enzymatic Assay for human Casein Kinase 1-delta (CK1D) (AID 2283148). The essentials: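 Recombinant human CK1-delta, cell-free; fluorescent substrate with electrophoretic mobility-shift separation of product, read 1 h after dosing. Single 25 uM duplicate screen, then concentration-response up to 50 uM; loss of signal vs DMSO.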
Sequence of human Casein Kinase 1-delta (CK1D), CSNK1D (gene 1453) (P48730 whole entry, looked up): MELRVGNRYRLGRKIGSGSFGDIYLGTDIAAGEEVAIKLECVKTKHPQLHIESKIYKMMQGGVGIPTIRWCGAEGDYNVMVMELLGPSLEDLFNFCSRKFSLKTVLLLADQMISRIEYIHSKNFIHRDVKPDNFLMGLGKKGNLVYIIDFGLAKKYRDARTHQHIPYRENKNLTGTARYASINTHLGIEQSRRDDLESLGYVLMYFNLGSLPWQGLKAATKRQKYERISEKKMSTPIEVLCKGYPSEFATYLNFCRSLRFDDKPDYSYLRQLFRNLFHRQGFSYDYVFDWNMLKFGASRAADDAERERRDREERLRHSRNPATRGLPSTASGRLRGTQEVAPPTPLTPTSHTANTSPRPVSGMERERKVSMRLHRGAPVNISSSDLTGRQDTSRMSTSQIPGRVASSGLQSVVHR

In assay [2] the target is human Dual Specificity Protein Phosphatase 3 (DUSP3), DUSP3 (gene 1845) (UniProt P51452). Kind of assay: NVS_ENZ_hDUSP3: NovaScreen (NVS) Enzymatic Assay for human Dual Specificity Protein Phosphatase 3 (DUSP3) (AID 2283152).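 Further: phosphatase activity of recombinant human DUSP3 on a fluorogenic substrate without cells.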 In short, it runs like this:
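Cell-free fluorescence-intensity enzyme activity assay with recombinant protein and substrate; loss of signal fitted relative to DMSO baseline. Primary screen in duplicate at 25 uM, actives then run in concentration series; measured 0 h after dosing.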

The target in assay [3] is human Esterase Plasma (ES), BCHE (gene 590) (UniProt P06276). Kind of assay: NVS_ENZ_hES: NovaScreen (NVS) Enzymatic Assay for human Esterase Plasma (ES) (AID 2283157). In short, it runs like this: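 Screening ran at 25 uM in duplicate, followed by singleton concentration series reaching 50 uM for actives. Human plasma protein, colorimetric detection, 0.25 h exposure, DMSO negative control.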
Sequence of human Esterase Plasma (ES), BCHE (gene 590) (P06276 whole entry, looked up): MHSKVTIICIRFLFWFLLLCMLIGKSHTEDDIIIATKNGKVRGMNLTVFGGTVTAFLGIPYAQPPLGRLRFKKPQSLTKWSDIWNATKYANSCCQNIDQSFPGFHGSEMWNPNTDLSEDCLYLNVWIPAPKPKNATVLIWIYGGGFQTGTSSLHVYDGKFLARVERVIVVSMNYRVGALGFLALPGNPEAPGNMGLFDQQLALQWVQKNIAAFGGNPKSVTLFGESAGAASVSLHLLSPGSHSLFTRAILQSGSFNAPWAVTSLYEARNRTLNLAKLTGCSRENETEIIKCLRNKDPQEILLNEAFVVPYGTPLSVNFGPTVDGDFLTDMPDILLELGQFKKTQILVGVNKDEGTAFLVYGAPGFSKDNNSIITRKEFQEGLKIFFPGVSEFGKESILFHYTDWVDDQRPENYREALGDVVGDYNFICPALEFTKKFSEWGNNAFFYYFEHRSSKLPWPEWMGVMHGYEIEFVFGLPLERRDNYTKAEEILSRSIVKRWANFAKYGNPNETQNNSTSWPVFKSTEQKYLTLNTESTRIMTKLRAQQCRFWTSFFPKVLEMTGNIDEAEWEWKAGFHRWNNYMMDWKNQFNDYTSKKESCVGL

Assay [4] deals with human Ephrin type-A Receptor 1 (EphA1), EPHA1 (gene 2041) (UniProt P21709). In words: NVS_ENZ_hEphA1: NovaScreen (NVS) Enzymatic Assay for human Ephrin type-A Receptor 1 (EphA1) (AID 2283158).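 Further: activity is signal loss versus DMSO meaning EphA1 kinase inhibition.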 The essentials:
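Cell-free kinase activity with recombinant protein, 1 hour after dosing; product separated by electrophoretic mobility shift, fluorescence read. Primary screen at 25 uM in duplicate; hits run as concentration-response up to 50 uM, relative to DMSO.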

The target in assay [5] is human Caspase 4 (CASP4), CASP4 (gene 837) (UniProt P49662). In words: NVS_ENZ_hCASP4: NovaScreen (NVS) Enzymatic Assay for human Caspase 4 (CASP4) (AID 2283143). The essentials:
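Compounds were first tested in duplicate at 25 uM, and hits were titrated singly to a 50 uM maximum. Recombinant protease from E. coli was read by fluorescence 2 h post-dose, and activity loss was fitted against the DMSO baseline.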

In assay [6] the target is human FYN Proto-Oncogene, Src family Tyrosine Kinase (Fyn), FYN (gene 2534) (UniProt P06241). Kind of assay: NVS_ENZ_hFyn: NovaScreen (NVS) Enzymatic Assay for human FYN Proto-Oncogene, Src family Tyrosine Kinase (Fyn) (AID 2283161). The essentials: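 Cell-free kinase activity read by fluorescence after mobility-shift separation of substrate and product, 1 h post-dose. Initial single concentration 25 uM in duplicate, then concentration-response follow-up; DMSO baseline.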

For assay [7], the target named is Glycogen synthase kinase-3 beta (Homo sapiens) (UniProt P49841). In words: NVS_ENZ_hGSK3b: NovaScreen (NVS) Enzymatic Assay for human Glycogen Synthase Kinase-3 beta (GSK3b) (AID 2283165). In short, it runs like this: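 Recombinant enzyme with specific fluorescent substrate, 1 h, product separated by electrophoretic mobility shift. Primary duplicate screen at 25 uM; actives (e.g. 30% inhibition) followed in singleton concentration-response to 50 uM. Signal loss fitted versus DMSO.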
Sequence of Glycogen synthase kinase-3 beta (Homo sapiens) (P49841 whole entry, looked up): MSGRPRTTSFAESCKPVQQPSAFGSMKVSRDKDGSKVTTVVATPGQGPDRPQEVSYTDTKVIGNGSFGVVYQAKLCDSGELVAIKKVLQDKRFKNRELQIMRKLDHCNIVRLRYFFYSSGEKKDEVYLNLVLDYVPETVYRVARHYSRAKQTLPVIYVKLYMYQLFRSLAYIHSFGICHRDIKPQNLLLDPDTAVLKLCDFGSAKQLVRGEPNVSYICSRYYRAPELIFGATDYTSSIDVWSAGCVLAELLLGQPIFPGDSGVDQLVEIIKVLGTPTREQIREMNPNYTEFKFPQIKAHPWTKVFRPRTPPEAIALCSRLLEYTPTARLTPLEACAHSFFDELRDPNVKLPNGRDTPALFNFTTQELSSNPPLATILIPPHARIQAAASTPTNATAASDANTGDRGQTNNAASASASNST

For assay [8], the target named is Mitogen-activated protein kinase 3 (Homo sapiens) (UniProt P27361). Kind of assay: NVS_ENZ_hMAPK3: NovaScreen (NVS) Enzymatic Assay for human Mitogen-Activated Protein Kinase 3 (MAPK 3) (AID 2283177). In short, it runs like this:
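Chemicals were first tested in duplicate at 25 uM, with hits re-run as concentration series (max 50 uM). Recombinant enzyme activity, measured 1 h post-dose in a cell-free format, was read by fluorescence/mobility shift relative to DMSO.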

Assay [9] addresses human Elastase, ELANE (gene 1991) (UniProt P08246). Kind of assay: NVS_ENZ_hElastase: NovaScreen (NVS) Enzymatic Assay for human Elastase (AID 2283153). The essentials: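 Concentration-response to 50 uM max, run singly for chemicals passing a threshold (e.g., 30% inhibition) in a duplicate 25 uM single-point screen. Neutrophil-derived human elastase, absorbance read-out of enzyme activity at 1.5 h; DMSO baseline.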

Assay [10] deals with human MAP Kinase-Activated Protein Kinase 2 (MAPKAPK2), MAPKAPK2 (gene 9261) (UniProt P49137). In words: NVS_ENZ_hMAPKAPK2: NovaScreen (NVS) Enzymatic Assay for human MAP Kinase-Activated Protein Kinase 2 (MAPKAPK2) (AID 2283178). In short, it runs like this: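 Chemicals screened in duplicate at 25 uM, then to 50 uM top concentration in concentration-response, against recombinant human MAPKAPK2; substrate conversion read 1 hr post-dosing by fluorescence after electrophoretic mobility-shift separation, loss-of-signal relative to DMSO.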
Sequence of human MAP Kinase-Activated Protein Kinase 2 (MAPKAPK2), MAPKAPK2 (gene 9261) (P49137 whole entry, looked up): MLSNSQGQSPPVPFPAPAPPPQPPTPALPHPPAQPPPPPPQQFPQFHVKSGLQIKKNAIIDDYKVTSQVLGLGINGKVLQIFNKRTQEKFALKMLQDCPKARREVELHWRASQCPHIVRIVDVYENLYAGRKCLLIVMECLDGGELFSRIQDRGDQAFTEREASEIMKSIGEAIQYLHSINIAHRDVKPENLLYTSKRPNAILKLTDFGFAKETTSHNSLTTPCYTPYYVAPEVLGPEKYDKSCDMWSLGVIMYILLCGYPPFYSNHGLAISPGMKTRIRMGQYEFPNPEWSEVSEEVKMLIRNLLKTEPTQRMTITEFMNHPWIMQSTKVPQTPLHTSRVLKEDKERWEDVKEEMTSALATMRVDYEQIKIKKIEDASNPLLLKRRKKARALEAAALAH

The target in assay [11] is human Matrix Metalloproteinase-7 (MMP7), MMP7 (gene 4316) (UniProt P09237). In words: NVS_ENZ_hMMP7: NovaScreen (NVS) Enzymatic Assay for human Matrix Metalloproteinase-7 (MMP7) (AID 2283183). The essentials: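 Compounds first tested at 25 uM in duplicate, then at up to 50 uM in concentration series if active. Protease activity measured by fluorescence intensity 1 h after dosing, with fitting relative to DMSO.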
Sequence of human Matrix Metalloproteinase-7 (MMP7), MMP7 (gene 4316) (P09237 whole entry, looked up): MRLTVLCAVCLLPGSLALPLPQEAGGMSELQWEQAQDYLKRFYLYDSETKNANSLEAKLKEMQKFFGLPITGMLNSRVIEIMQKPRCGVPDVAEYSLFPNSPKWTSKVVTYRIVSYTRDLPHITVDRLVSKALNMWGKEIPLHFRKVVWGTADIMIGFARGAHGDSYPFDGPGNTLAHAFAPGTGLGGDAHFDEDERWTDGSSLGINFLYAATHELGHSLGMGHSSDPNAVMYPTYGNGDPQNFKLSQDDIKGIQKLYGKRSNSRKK

For assay [12], the target named is human Caspase 8 (CASP8), CASP8 (gene 841) (UniProt Q14790). In words: NVS_ENZ_hCASP8: NovaScreen (NVS) Enzymatic Assay for human Caspase 8 (CASP8) (AID 2283146). The essentials: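 The primary screen tested compounds in duplicate at a single 25 uM concentration, with actives followed up in concentration series. Activity of recombinant (E. coli) protease was measured by fluorescence 1 h post-dose, as signal loss against DMSO.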

The target in assay [13] is Histone deacetylase 3 (Homo sapiens) (UniProt O15379). Kind of assay: NVS_ENZ_hHDAC3: NovaScreen (NVS) Enzymatic Assay for human Histone Deacetylase 3 (HDAC3) (AID 2283163). In short, it runs like this:
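Cell-free enzyme format: loss of fluorescent product after mobility-shift separation, 1 h incubation, recombinant human HDAC3. Single 25 uM duplicate screen first, then concentration series to a 50 uM top for hits; DMSO as baseline.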

Assay [14] addresses human Janus Kinase 2 (Jak2), JAK2 (gene 3717) (UniProt O60674). In words: NVS_ENZ_hJak2: NovaScreen (NVS) Enzymatic Assay for human Janus Kinase 2 (Jak2) (AID 2283169). The essentials: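 Single-point duplicate screen at 25 uM, with hits run in concentration series to a 50 uM top dose. Substrate-product separation by mobility shift with fluorescence detection, 1 h post-dosing; DMSO baseline.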

Assay [15] has as its target human LYN Proto-Oncogene, Src family Tyrosine Kinase (LynA), LYN (gene 4067) (UniProt P07948). In words: NVS_ENZ_hLynA: NovaScreen (NVS) Enzymatic Assay for human LYN Proto-Oncogene, Src family Tyrosine Kinase (LynA) (AID 2283173). The essentials:
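Recombinant kinase with fluorescent substrate; product separated from substrate by electrophoretic mobility shift and read 1 h after dosing. Duplicate screen at 25 uM, then concentration-response up to 50 uM; activity scored as signal loss against DMSO.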

The target in assay [16] is Collagenase 3 (Homo sapiens) (UniProt P45452). Kind of assay: NVS_ENZ_hMMP13: NovaScreen (NVS) Enzymatic Assay for human Matrix Metalloproteinase-13 (MMP13) (AID 2283182). In short, it runs like this: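 Recombinant MMP13 cleaving fluorescent substrate, cell-free, measured 1 h after dosing. Primary duplicate screen at 25 uM; actives tested in concentration-response up to 50 uM; loss of signal relative to DMSO.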

Assay [17] concerns the target human Insulin Receptor (InsR), INSR (gene 3643) (UniProt P06213). Kind of assay: NVS_ENZ_hInsR: NovaScreen (NVS) Enzymatic Assay for human Insulin Receptor (InsR) (AID 2283168). The essentials: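 Cell-free enzyme assay read 1 h post-dose by fluorescence after substrate/product mobility-shift separation. Duplicate 25 uM primary screen, then singleton concentration-response up to 50 uM for compounds passing threshold; loss of signal vs DMSO.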

Sequence of human Ephrin type-A Receptor 1 (EphA1), EPHA1 (gene 2041) (P21709 whole entry, looked up): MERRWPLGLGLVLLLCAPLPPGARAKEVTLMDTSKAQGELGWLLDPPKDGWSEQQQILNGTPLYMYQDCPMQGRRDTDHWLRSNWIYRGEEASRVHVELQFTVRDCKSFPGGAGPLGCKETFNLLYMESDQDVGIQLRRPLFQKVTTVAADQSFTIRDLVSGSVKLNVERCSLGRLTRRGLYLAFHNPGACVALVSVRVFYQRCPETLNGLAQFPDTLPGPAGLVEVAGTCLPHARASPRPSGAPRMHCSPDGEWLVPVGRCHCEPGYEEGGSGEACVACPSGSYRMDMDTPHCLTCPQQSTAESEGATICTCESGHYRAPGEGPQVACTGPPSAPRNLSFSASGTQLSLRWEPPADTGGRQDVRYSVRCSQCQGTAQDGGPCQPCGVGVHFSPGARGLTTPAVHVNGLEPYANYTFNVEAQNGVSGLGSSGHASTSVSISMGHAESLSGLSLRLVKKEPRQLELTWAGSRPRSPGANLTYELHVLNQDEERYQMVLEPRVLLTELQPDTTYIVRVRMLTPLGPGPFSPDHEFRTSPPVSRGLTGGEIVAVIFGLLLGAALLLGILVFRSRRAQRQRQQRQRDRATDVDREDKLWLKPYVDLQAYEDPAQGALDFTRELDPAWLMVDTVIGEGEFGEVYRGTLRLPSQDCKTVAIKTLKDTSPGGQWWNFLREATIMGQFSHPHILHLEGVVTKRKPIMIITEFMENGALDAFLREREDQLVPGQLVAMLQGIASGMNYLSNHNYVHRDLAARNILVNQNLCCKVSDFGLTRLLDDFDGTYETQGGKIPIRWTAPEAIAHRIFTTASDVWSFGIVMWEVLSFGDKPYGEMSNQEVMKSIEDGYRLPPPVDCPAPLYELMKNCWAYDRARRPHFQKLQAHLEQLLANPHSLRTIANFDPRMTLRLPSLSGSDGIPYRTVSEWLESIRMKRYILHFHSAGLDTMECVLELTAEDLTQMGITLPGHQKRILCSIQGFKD
Sequence of human Janus Kinase 2 (Jak2), JAK2 (gene 3717) (O60674 whole entry, looked up): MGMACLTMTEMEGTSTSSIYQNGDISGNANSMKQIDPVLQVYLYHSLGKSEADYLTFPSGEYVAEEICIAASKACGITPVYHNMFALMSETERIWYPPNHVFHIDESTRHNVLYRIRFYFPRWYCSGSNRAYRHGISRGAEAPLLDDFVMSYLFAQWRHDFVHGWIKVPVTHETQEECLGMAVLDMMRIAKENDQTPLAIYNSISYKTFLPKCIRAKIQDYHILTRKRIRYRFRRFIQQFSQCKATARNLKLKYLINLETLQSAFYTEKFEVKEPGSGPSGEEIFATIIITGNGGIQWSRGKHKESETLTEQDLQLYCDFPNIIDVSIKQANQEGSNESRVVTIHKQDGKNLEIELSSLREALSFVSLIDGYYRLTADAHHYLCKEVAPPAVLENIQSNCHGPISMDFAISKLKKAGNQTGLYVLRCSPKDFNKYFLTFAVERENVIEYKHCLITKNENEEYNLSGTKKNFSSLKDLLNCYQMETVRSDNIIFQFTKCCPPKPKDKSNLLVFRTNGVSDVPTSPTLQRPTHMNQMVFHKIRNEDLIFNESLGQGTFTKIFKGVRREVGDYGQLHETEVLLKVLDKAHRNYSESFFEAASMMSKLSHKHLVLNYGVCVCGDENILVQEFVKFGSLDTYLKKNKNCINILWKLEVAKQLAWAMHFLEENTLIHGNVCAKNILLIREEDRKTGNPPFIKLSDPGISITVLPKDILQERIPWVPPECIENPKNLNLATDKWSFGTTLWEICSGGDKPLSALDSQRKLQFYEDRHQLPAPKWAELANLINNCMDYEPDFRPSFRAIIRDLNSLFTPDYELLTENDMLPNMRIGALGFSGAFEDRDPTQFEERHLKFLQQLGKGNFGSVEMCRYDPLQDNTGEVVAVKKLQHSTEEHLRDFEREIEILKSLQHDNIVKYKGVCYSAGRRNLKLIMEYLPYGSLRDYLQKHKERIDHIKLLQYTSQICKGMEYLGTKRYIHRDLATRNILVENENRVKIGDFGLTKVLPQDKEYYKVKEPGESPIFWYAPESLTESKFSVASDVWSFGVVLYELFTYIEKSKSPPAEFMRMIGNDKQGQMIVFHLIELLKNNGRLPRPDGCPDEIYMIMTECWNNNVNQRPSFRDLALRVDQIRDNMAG
Sequence of human Dual Specificity Protein Phosphatase 3 (DUSP3), DUSP3 (gene 1845) (P51452 whole entry, looked up): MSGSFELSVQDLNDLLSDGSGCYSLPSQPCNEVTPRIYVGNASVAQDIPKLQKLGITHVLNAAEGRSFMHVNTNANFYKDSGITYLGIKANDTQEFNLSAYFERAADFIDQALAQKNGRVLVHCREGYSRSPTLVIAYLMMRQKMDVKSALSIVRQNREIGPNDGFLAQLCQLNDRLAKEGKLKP
Sequence of human Caspase 4 (CASP4), CASP4 (gene 837) (P49662 whole entry, looked up): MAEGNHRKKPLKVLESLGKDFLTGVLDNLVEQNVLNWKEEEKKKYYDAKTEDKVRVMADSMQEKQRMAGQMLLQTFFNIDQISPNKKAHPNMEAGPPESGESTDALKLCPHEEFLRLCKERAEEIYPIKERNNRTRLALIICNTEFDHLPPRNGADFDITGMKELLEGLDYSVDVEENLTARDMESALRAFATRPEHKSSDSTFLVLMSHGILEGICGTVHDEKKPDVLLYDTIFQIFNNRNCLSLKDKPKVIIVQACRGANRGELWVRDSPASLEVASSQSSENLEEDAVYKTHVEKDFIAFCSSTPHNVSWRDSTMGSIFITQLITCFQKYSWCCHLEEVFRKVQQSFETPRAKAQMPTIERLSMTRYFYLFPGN

For the compound `O=C(O)[C@H](O)[C@@H](O)C(=O)O`, the result in assay [1] was inactive. Take `C=CCc1cc(S(=O)(=O)c2ccc(O)c(CC=C)c2)ccc1O`: in [2], the result was inactive. With `CCCCCCCCCC`, the result in [2] and in assay [3] was inactive. Regarding `S=P(N1CC1)(N1CC1)N1CC1`, the concentration at half-maximal activity (AC50) in [2] is 20.3 µM (active) and 26.1 µM (active). In addition, the compound was classed as inactive in [4]. Turning to `CCCCCCCC/C=C\CCCCCCCC(=O)OC[C@@H](O)[C@H]1OC[C@H](O)[C@H]1O`, the compound was called inactive in assay [5], in assay [6], in assay [7] and in assay [8]. Turning to `c1ccc2c(c1)-c1cccc3c1c-2cc1ccccc13`, the compound was classed as inactive in assay [9] and in [10]. As to `CCCc1ccccc1`, the compound was called inactive in assay [1]. `CC(C)C(=O)Nc1ccc([N+](=O)[O-])c(C(F)(F)F)c1`: the call in assay [5] and in assay [11] was inactive.

On to `O=C(O)c1cccc(C[C@@H]2COc3ccc(OCc4nc5cc(F)ccc5s4)cc3[C@@H]2O)c1`, for which the compound was classed as inactive in [1] and in assay [7]. As to `CCN(CC)C(=S)SSC(=S)N(CC)CC`, the call in [2] and in assay [3] was inactive.

Consider `CC(C)CCCCCCOC(=O)C1CCCCC1C(=O)OCCCCCCC(C)C` (centres undefined), for which the compound was called inactive in assay [12] and in assay [9]. As to `Cn1c(=O)c2[nH]cnc2n(C)c1=O`, the compound was called inactive in assay [10]. Turning to `OCCNCCO`, the call in [7] was inactive. For `Cc1nc(-c2ccccn2)ncc1C(=O)Nn1cc(C)c2cc(F)ccc21`, the call in assay [4] and in assay [13] was inactive. `O=C(NO)C1(NS(=O)(=O)c2ccc(Oc3ccc(F)cc3)cc2)CCOCC1`: the outcome in assay [4], in assay [6], in assay [7], in [14], in assay [15] and in [10] was inactive. Further, the results for the half-maximal activity concentration (AC50) in assay [16] and in [11] were 0.00244 µM (active) and 14.7 µM (active), respectively. For `NC(=O)NN=Cc1ccc([N+](=O)[O-])o1`, the AC50 in assay [13] was 1.26 µM (active). In addition, in [7], the result was inactive. On to `OC(Cn1cncn1)(Cn1cncn1)c1ccc(F)cc1F`, for which the call in [14] was inactive. For `Cc1ccc(S(=O)(=O)NC(=O)NN2CCCCCC2)cc1`, in assay [11], the compound was called inactive. Turning to `O=C(O)c1ccc2c(c1)nc(C(=O)NC1CCN(C3CC3)CC1)n2Cc1cc(-c2ccc(Cl)s2)on1`, the compound was classed as inactive in assay [7], in [14] and in assay [8]. Take `OCCOCCOCCO`: the call in assay [4] was inactive. For `NNC(=O)c1ccncc1`, the call in [10] was inactive. For `COCc1nnc(-c2ccc[n+]([O-])c2)n1-c1c(Cl)c(Cl)cc2[nH]c(=O)c(=O)[nH]c12`, in [16], the half-maximal activity concentration (AC50) is 21.5 µM (active). Regarding `CCCCCCCC1CCC(=O)O1` (centres undefined), the compound was classed as inactive in assay [7]. For `OC(CCl)CCl`, the call in assay [10] was inactive.

Turning to `OCc1ccccc1`, the compound was called inactive in [7].

`CCCCC(CC)C(=O)OCCOCCOCCOC(=O)C(CC)CCCC` (centres undefined): the result in [10] was inactive. On the same count and under the same terms, under `c1ccc2cc3ccccc3cc2c1` stands “inactive”.

For the compound `CCCOc1ccc(S(=O)(=O)N2CCN(CC)CC2)cc1-c1nc2c(CC)n(Cc3ccccn3)nc2c(=O)[nH]1`, the result in assay [17] was inactive.

On to `C[C@]12C=CC(=O)C=C1CC[C@H]1[C@@H]3C[C@@H](O)[C@](O)(C(=O)CO)[C@@]3(C)C[C@H](O)[C@@]12F`, for which the result in assay [7] was inactive. Take `CCCCOC(=O)c1ccccc1`: the compound was called inactive in [3]. Regarding `c1ccc(C(O[C@@H]2CCCN(CCc3ccc4c(c3)OCO4)C2)c2ccccc2)cc1`, the AC50 in assay [3] was 7.95 µM (active). Moreover, in [7], the compound was classed as inactive.

Take `c1ccc2ncccc2c1`: the outcome in assay [10] was inactive. In the case of `OC[C@H]1O[C@@H]2O[C@H]3[C@H](O)[C@@H](O)[C@@H](O[C@H]4[C@H](O)[C@@H](O)[C@@H](O[C@H]5[C@H](O)[C@@H](O)[C@@H](O[C@H]6[C@H](O)[C@@H](O)[C@@H](O[C@H]7[C@H](O)[C@@H](O)[C@@H](O[C@H]1[C@H](O)[C@H]2O)O[C@@H]7CO)O[C@@H]6CO)O[C@@H]5CO)O[C@@H]4CO)O[C@@H]3CO`, the outcome in assay [7] was inactive.

For `O=S(=O)(O)c1ccc(N=Nc2c(O)ccc3cc(S(=O)(=O)O)ccc23)cc1`, the AC50 in assay [16] was 14.8 µM (active). Turning to `CCc1ccc(O)c(C(C)(C)C)c1`, the outcome in assay [3] and in assay [14] was inactive. Take `OCC(CO)(CO)CO`: the compound was called inactive in [4].

Values taken from PubChem BioAssay (EPA / NIEHS).
